Hits are enriched below; roughly 3.4% of the tested compounds scored in any of these assays.
TEAD-YAP block = TEAD-YAP interaction inhibition | inhibition, % at 9.12 µM | HEK-TIYL cells, TEAD-Gal4/YAP UAS-luciferase luminescence | 1.4% of 640,000 active; in the data active = inhibition above about 32%
GPR151 activ = activates the human receptor GPR151; 1% of 650,000 active; activation, % at 11.2 µM; PathHunter beta-arrestin GPR151 cells, luminescence; in the data active = activation above about 4.9%
FBW7 activator = activators of human E3 ligase FBW7 | Q969H0 | AlphaScreen FBW7–phospho-cyclin E peptide binding, activator screen | normalized activity (activation), % at 26.1 µM | 0.13% of 650,000 active; in the data active = normalized activity above about 1.9%;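 note: purified mutant Fbw7 with reduced substrate affinity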
Target sequence (Q969H0 whole entry, looked up): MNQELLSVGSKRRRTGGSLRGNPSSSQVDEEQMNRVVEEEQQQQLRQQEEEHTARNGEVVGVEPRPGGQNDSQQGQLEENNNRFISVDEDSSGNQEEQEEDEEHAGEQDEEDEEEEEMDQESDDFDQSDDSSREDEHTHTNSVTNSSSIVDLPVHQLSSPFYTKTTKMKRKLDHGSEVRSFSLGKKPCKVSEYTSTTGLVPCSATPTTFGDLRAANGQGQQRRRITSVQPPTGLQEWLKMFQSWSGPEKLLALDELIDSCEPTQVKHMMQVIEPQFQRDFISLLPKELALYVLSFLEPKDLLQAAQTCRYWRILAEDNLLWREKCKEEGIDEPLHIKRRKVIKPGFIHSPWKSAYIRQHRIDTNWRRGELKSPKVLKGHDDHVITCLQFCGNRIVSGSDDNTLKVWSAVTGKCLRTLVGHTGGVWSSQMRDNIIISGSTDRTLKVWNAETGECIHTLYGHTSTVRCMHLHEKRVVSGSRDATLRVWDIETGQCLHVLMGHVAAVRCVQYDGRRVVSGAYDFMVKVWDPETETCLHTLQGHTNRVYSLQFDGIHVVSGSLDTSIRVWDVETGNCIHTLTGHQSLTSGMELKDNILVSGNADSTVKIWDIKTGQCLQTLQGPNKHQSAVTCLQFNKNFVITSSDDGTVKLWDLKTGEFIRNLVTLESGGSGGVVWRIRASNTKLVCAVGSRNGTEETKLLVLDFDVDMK
MITF inh = human MITF inhibition, primary screen | inhibition, % at 2.6 µM | AlphaScreen MITF homodimerization, bead proximity signal | AID 1259374 | 0.91% of 650,000 active; in the data active = inhibition above about 50%
MITF confirm = confirmation of human MITF inhibitors. 16% of 4,700 active. AlphaScreen MITF homodimerization, biotin/His-MITF beads. shares compounds with MITF inh. inhibition, % at 2.6 µM;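 active = inhibition above a cutoff derived from the DMSO control wells, cut at about 28% in these data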;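 note: inhibitors lower the bead chemiluminescence by keeping MITF from dimerizing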
AlphaScreen intf2 = AlphaScreen optical interference, counter-screen | shares compounds with MITF inh | LysRS AlphaScreen counterscreen, signal interference, triplicate | inhibition, % at 2.6 µM | 7.6% of 4,700 active | AID 1259376;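 active = inhibition above a cutoff derived from the DMSO control wells, cut at about 30% in these data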
Hits are given with their value; – = inactive; · = not tested or not shown.

SMILES	TEAD-YAP block	GPR151 activ	FBW7 activator	MITF inh	MITF confirm	AlphaScreen intf2
COc1ccccc1OCCNc1cc(N2CCCC2)ccc1[N+](=O)[O-]	–	–	–	–	·	·
CN(CCc1ccccn1)Cc1ccc(Cl)cc1	–	–	–	83	–	–
C=CCNC(=O)c1ccc(OCC(=O)C2CC2)cc1	–	–	–	–	·	·
CCC(C)NCCOCCOc1ccc(I)cc1 (stereo unspecified)	–	–	–	55	–	–
COc1cccc(CN2CCNC(=O)C2CC(=O)N(C)Cc2ncc[nH]2)c1OC (stereo unspecified)	–	–	–	–	·	·
CCOC(=O)c1c(C)oc(NC(=O)c2ccc([N+](=O)[O-])cc2Cl)c1C#N	–	–	–	54	–	–
O=C1CSC(=Nc2cccc(Br)c2)N1	–	–	–	53	–	–
Cn1c2c(c(=O)n(C)c1=O)C(c1ccccc1)C1=C(CC(C)(C)CC1=O)N2 (stereo unspecified)	–	–	–	–	·	·
Cc1ccc(C(=O)N/C(=C\c2ccco2)C(=O)N2CCCN(C)CC2)cc1C	–	–	–	–	·	·
O=C(CC1CCCC1)N1CCN(c2ccc(-c3ccccn3)nn2)CC1	–	–	–	110.8	110.9	100.6
Cc1cc(OCCN(C)C)ccc1[N+](=O)[O-]	–	–	–	–	·	·
Cc1cc(C)n(/N=C/c2ccc(Br)s2)c(=O)c1C#N	–	–	–	–	·	·
CN(CC1CCCCO1)C(=O)Cn1nnnc1CN1CCCCCC1 (stereo unspecified)	–	–	–	51	–	–
CCN1CCN(CCOc2cc(C)ccc2C(C)C)CC1	–	–	–	52	–	–
CC(=O)Nc1ncc(Cc2ccc(Cl)cc2)s1	–	–	–	–	·	·
[O-]/[N+](=C\c1ccc(F)cc1)c1ccccc1	–	–	–	–	·	·
Cc1cc(C)c(OCCCNCCO)c(C)c1	–	–	–	–	·	·
O=C(N/N=C/c1cccc2cccnc12)c1ccccc1	–	–	–	57.3	77.6	100.3
O=C(NCc1ccc2c(c1)OCO2)C1CCN(Cc2nc3ccccc3[nH]2)CC1	–	–	–	63	–	–
Cc1ccc(CN(C)CCc2ccccn2)cc1	–	–	–	–	·	·
COc1ccc(C)cc1NC(=O)CNCCN1CCOCC1	–	–	–	87	–	–
CN1CCN(CC(=O)Nc2sc3c(c2C(N)=O)CCCC3)CC1	–	–	–	72	–	–
C=CCc1cc(C)ccc1OCCCCN1CCOCC1	–	–	–	56	–	–
CCC(C)c1ccccc1OCCNCCCOC (stereo unspecified)	–	–	–	58	–	–
COC(=O)COc1cccc2c(=O)n(CC(=O)Nc3ccc4c(c3)OCCO4)ccc12	–	–	–	–	·	·
SMILES	TEAD-YAP block	GPR151 activ	FBW7 activator	MITF inh	MITF confirm	AlphaScreen intf2
CCN1CCN(CCCCOc2ccc(C)cc2C)CC1	–	–	–	59	–	–
C=CCc1ccccc1OCCOCCN1CCOCC1	–	–	–	72.3	–	–
COc1ccc(CN2CCN(Cc3cc(OC)c(OC)cc3OC)CC2)c(OC)c1	–	–	–	72.8	–	–
COc1ccc(NC(=O)CC(NCc2ccccn2)C(=O)O)cc1 (stereo unspecified)	–	–	–	110	107	100
Cc1nc(NCCNC(=O)c2cccs2)cc(-n2cccn2)n1	–	–	–	–	·	·
O=S(=O)(c1ccc2ccccc2c1)N1CCN(C2CCN(Cc3ccccc3)CC2)CC1	–	–	–	52	–	–
COC(=O)c1ccc(NC(=O)CN2CCC(Cn3c(C)nc4ccccc43)CC2)cc1	–	–	–	67.8	–	–
COc1ccc(-c2ccc(N)cc2)cc1	–	–	–	–	·	·
O=C1c2cccnc2C(=O)N1c1ccccc1	–	–	–	70	–	–
Ic1ccc(OCCNC2CCCC2)cc1	–	–	–	59	–	–
CC(C(=O)O/N=C(\N)c1ccccc1)c1ccc([N+](=O)[O-])cc1 (stereo unspecified)	–	–	–	–	·	·
CC1=C(C(=O)OC2CCCCC2)C(c2ccc(OCc3ccccc3)cc2)NC(=O)N1 (stereo unspecified)	–	–	–	55	–	–
O=C1CN(C(=O)COC(=O)c2c3c(nc4ccccc24)CCC3)c2ccccc2N1	–	–	–	71.8	–	–
CC(CN1CCCC1)OC(=O)COc1ccc(F)cc1 (stereo unspecified)	–	–	–	–	·	·
COC(=O)c1ccc(CN2CCN(CC(=O)c3ccco3)CC2)cc1	–	–	–	70	–	–
N#CC1=C(N)C(C#N)(C#N)C2(C(=O)Nc3ccccc32)C2CN(Cc3ccccc3)CC=C12 (stereo unspecified)	–	–	–	–	·	·
CC(=O)CCc1ccc(OCC(O)CNC2CCCc3ccccc32)cc1 (stereo unspecified)	–	–	–	70	–	–
Fc1ccc(Cn2nnnc2C(c2ccc3ncccc3c2)N2CCCC2)cc1 (stereo unspecified)	–	–	–	–	·	·
COc1cc(OC)nc(Oc2ccccc2C(=O)NC(C)(C)CO)n1	–	–	–	–	·	·
Cc1cccc(OCC(=O)NNC(=O)COc2ccc3ccccc3c2)c1	–	–	–	–	·	·
Cc1ccc2c(c1)NC(=O)C(O)(C(F)(F)F)O2 (stereo unspecified)	–	–	–	–	·	·
Cn1nnnc1SCC(=O)Nc1ccccc1N1CCOCC1	–	–	–	63	–	–
COc1ccc(Oc2nc(C)cc(C)n2)cc1	–	–	–	–	·	·
CCc1ccc(-c2cn3cc(C)ccc3n2)cc1	–	–	–	–	·	·
CN1c2ncccc2C(=O)NC12CCN(C(=O)c1cccc3nccnc13)CC2	–	–	–	–	·	·
SMILES	TEAD-YAP block	GPR151 activ	FBW7 activator	MITF inh	MITF confirm	AlphaScreen intf2
CCN(CC(=O)Nc1ccc(C(C)=O)cc1)CC(=O)Nc1ccc2c(c1)OCCO2	–	–	–	80	–	–
Cc1ccc(N2NC3(CCCCCC3)NC2=S)cc1	–	–	–	–	·	·
Cc1cc(Oc2nc3ccccn3c(=O)c2/C=C(\C#N)C(N)=O)ccc1Cl	–	–	–	–	·	·
CCOC(=O)c1cc(CC)sc1NC(=O)c1cc([N+](=O)[O-])ccc1N1CCCCCC1	–	–	–	–	·	·
NC(=O)c1oc2ccccc2c1NC(=O)c1sc2ccccc2c1Cl	–	–	–	58	–	–
Cc1nn(-c2ccccc2)c2c1C(c1ccccc1Cl)C(C#N)=C(N)O2 (stereo unspecified)	–	–	–	–	·	·
CCCN(CCO)Cc1ccccc1F	–	–	–	–	·	·
N#CCC(=O)N/N=C/c1cn(CC(=O)Nc2ccc(F)cc2)c2ccccc12	–	–	–	–	·	·
COCCNCC(=O)Nc1nc(C)cs1	–	–	–	70	–	–
O=S(=O)(Nc1cccc(N2CCC(NCCn3ccnc3)CC2)c1)c1ccc(F)cc1	–	–	–	–	·	·
CC(C)CCN(Cc1cc([N+](=O)[O-])cc2c1OCOC2)S(=O)(=O)c1ccccc1F	–	–	–	–	·	·
O=S(=O)(Nc1cccc2cccnc12)c1ccccc1O	72	–	–	60	87	101
Cc1cc(=O)n2[nH]cc(C(=O)N3CCN(Cc4ccco4)C[C@@H]3C(C)C)c2n1	–	–	–	–	·	·
COc1cc(CN2CCN(Cc3cccc4ccccc34)CC2)cc(OC)c1	–	–	–	74	–	–
CCn1c2ccccc2c2cc(CN3CCN(Cc4ccc(SC)cc4)CC3)ccc21	–	–	–	63	–	–

Screens (PubChem BioAssay)
